Pf apPOL block – Pf-apPOL inhibitors, biochemical, fluorescence; Plasmodium falciparum apicoplast DNA polymerase (apPOL); Recombinant Pf-apPOL, molecular beacon fluorescence, 1.5 h; inhibition, % at 10 µM; 210,000 compounds, 0.25% hits
mHTT-CaM PPI inh – mutant huntingtin-calmodulin interaction inhibitors – biochemical, AlphaScreen, primary screen | AlphaScreen His-mHTT/GST-CaM binding, luminescence | inhibition, % at 15 µM | 190,000 compounds, 3.6% hits;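 note: 0% = both proteins with DMSO and 100% = one protein alone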
Starred values were filed as active, the others as inactive; · = not tested or not shown. In the library only some 3.5% were active in any assay of this set; here they are far more common. Cut-off read from the data, not from the text of the source: active = inhibition above about 50%; inactive = the rest.

SMILES	Pf apPOL block	mHTT-CaM PPI inh
CCOc1ccc(C2=C/C(=C\c3cccs3)C(=O)O2)cc1	52*	9
CCCCNC(=O)c1cnn2c(C)c(Cc3ccc(Cl)cc3)c(C)nc12	-6	11
COc1cccc(C2C3=C(Nc4ncnn42)c2ccccc2OC3c2ccc(OC)c(OC)c2)c1 (stereo unspecified)	-5	32
O=C(CN1C(=O)C(c2ccccc2)=NC12CCCCC2)Nc1cccc(Cl)c1	-11	89*
CC(C)(C)N=C1Nc2ccccc2NC12CCCN(C(=O)COc1ccccc1)C2 (stereo unspecified)	-5	36
Cc1cccc(C)c1N=Cc1c(C)[nH]n(-c2cccc(Cl)c2)c1=O	1	22
Cn1nc(C(=O)NCc2ccc(Cl)cc2)c2c1CCN(C(=O)C1CCCC1)C2	-10	92*
Cc1cc(C)c(S(=O)(=O)N=C2C=CC(=O)C(Br)=C2)cc1C	-7	58*
CCOC(=O)C(N)CCSC (stereo unspecified)	-2	·
O=C(CN1N=C(c2ccc(Cl)cc2)CCC1=O)NCc1ccccn1	-15	8
COc1cccc(/C=C2/SC(N3CCN(C)CC3)=NC2=O)c1OC	-4	-1
Cc1cc(C)c(S(=O)(=O)N=C2C=CC(=O)C=C2)c(C)c1	-4	39
COc1ccc(OC)c(S(=O)(=O)NCCC2CCN(C(=O)c3ccccc3)CC2)c1	1	63*
COc1ccc(-c2cc([C@H]3[C@@H]4C=CCC[C@@]4(C)C(=O)N3Cc3ccccc3)ccc2F)cc1	-7	-4
O=C(N=Nc1c(O)[nH]c2ccc(Br)cc12)c1ccco1	80*	·
Cc1ccc(NC(=O)NCC2CCCN2S(=O)(=O)c2ccc(C)cc2)cc1 (stereo unspecified)	6	12
Cc1ccc(-c2nc(C(=O)NCCc3ccc(Cl)cc3)cs2)n1C	-3	24
O=C(COc1ccc(Br)cc1Cl)Nc1ccc(F)cc1F	-5	-2
COc1cccc(C=C2Oc3c(ccc4c3CN(Cc3ccccn3)CO4)C2=O)c1OC	-92	100*
CCOc1cc2c(c([N+](=O)[O-])c1)NC(c1ccc(Br)cc1)C1CC=CC21 (stereo unspecified)	-1	16
COc1ccc(C)cc1NC(=O)COc1cc(C)ccc1C	-9	-4
CCC(C(=O)Nc1c2c(nn1-c1ccc([N+](=O)[O-])cc1)CS(=O)(=O)C2)c1ccccc1 (stereo unspecified)	-2	0
CCOc1ccc(N2C(=O)CC(N3CCN(c4ccc(F)cc4)CC3)C2=O)cc1 (stereo unspecified)	-3	-6
CCOC(=O)N1CCN(C(=O)CN(c2c(C)cccc2C)S(C)(=O)=O)CC1	1	-4
CCOc1ccc(C2CC(c3ccc(OC)cc3)Nc3nc(N)nn32)cc1 (stereo unspecified)	-3	6
SMILES	Pf apPOL block	mHTT-CaM PPI inh
O=S(=O)(Nc1ccc(NS(=O)(=O)c2ccc(F)cc2)cc1)c1ccc(F)cc1	-2	4
COc1ccc(CNc2ccc(F)c(Cl)c2)c(OC)c1	0	31
COc1cc([N+](=O)[O-])cc2c1NC(c1ccc(Cl)cc1)C1CC=CC21 (stereo unspecified)	9	38
C=CCc1cc(OC)ccc1OCC(O)CN1CCN(c2ccccc2F)CC1 (stereo unspecified)	1	14
COC(=O)[C@H](C(C)C)N(CCCc1cn(Cc2ccc(C)cc2)nn1)S(=O)(=O)c1ccccc1Br	-1	93*
COCCn1cc2c3c(cccc31)CN(C(=O)c1ccc(Br)o1)CC2	-7	76*
O=C1C(c2ccccn2)=C(O)c2ccccc21	1	4
Cn1c(C(=O)NCc2ccco2)cc2c1CCN(Cc1ccccc1)C2	-1	48
Cc1ccc(-n2nc3c(c2NC(=O)/C=C/c2ccccc2)CSC3)c(C)c1	-9	41
COc1cc(OC)cc(C2=Cc3ccc(OC)cc3C(CC(C)=O)N2c2ccc(-c3cncnc3)cc2)c1 (stereo unspecified)	-4	37
Cc1ccccc1NC(=O)CN(C)S(=O)(=O)c1ccc2[nH]c3c(c2c1)CCCC3	-4	14
OC(COCCC12CC3CC(CC(C3)C1)C2)CN1CCN(c2ccccn2)CC1 (stereo unspecified)	2	37
COc1ccc(C2CC(c3ccccc3O)=NC3(CCN(C(C)=O)CC3)N2)cc1OC (stereo unspecified)	-3	51*
Cc1ccc(-c2nc(N3CCC(C(N)=O)(N4CCCCC4)CC3)c3ccccc3n2)cc1	-3	53*
COc1cc(-c2nc3ncccn3c2Nc2ccc(C)cc2)ccc1O	2	9
CCOc1c(OC)cc(C2C(C#N)=C(N)Oc3n[nH]c(-c4cccs4)c32)cc1OC (stereo unspecified)	-5	37
O=C(c1cccc(Cl)c1)N1CCC(=O)N([C@H](COCc2ccccc2)Cc2ccccc2)CC1	-4	66*
O=S(=O)(Nc1ccc(Nc2ccccc2)cc1)c1ccc(F)cc1	-3	69*
CCCC(C)C(=O)Nc1ccc(OCC)cc1 (stereo unspecified)	4	100*
O=C1OCCN1C(=O)[C@H]1[C@H](c2ccc([N+](=O)[O-])cc2)C(c2ccc(F)cc2)=NN1c1ccc(Br)cc1	-6	65*
CC(=O)c1ccc(N2N=C(C)/C(=C\c3ccc(-c4cccc([N+](=O)[O-])c4)o3)C2=O)cc1	-2	14
CCOC(=O)Cc1csc(NC(=O)CSc2ccccn2)n1	0	·

Compound activity: PubChem, University of Kansas High Throughput Screening Laboratory
